These results are taken from PubChem BioAssay.

The source made the active and inactive calls.

One assay addresses Albumin (Bos taurus) (UniProt P02769). The experiment in a line: bovine serum albumin binders on microarray, profiling panel, artefact control for SMM control protein annotation, biochemical, small-molecule microarray, Alexa647 label, 635/667 nm fluorescence (AID 1118).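 Also: score merges 667 nm emission intensity and signal-to-noise per printed compound spot.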 Conditions: BSA-A647 binding, fluorescence 635 nm, higher = more signal.
Assay [1] can be described thus: small-molecule microarray binders of probe aXIP, primary screen, biochemical, NeuroSMM set, 635/667 nm fluorescence (AID 1119).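 Also: probe is the protein aXip251-270 applied at 1 µg/mL to compound-printed slides; binding of probe to printed compounds measured as 667 nm fluorescence plus signal to noise.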 The conditions noted are these: higher = more signal, called active from +8 up or from −8 down.
Assay [2] in a line: small-molecule binders of probe aNOTCH3, primary screen, biochemical, small-molecule microarray, 635/667 nm fluorescence (AID 1120).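 Also: probe is a biotin-tagged antibody raised against NOTCH3 rather than NOTCH3 protein; score merges spot fluorescence near 667 nm with spot signal to noise.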 The conditions noted are these: higher = more signal.
A short description of assay [3]: small-molecule binders of probe aNOTCH2, primary screen, biochemical, small-molecule microarray, 635/667 nm fluorescence (AID 1121).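 Also: score merges feature fluorescence read at 667 nm with its signal to noise.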 Conditions: higher = more signal.
Assay [4] concerns the target Carbonic anhydrase 2 (Homo sapiens) (UniProt P00918). Briefly: CAII small-molecule binders, profiling panel, biochemical, small-molecule microarray, Alexa647-labelled CAII (AID 1122). Conditions: CAII-A647 binding fluorescence, higher = more signal.
Assay [5] can be described thus: COS7 lysate on small-molecule microarray, probe aHis, 635 nm (AID 1123).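 Also: z-score combines 667nm fluorescence intensity with signal-to-noise per printed compound spot.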 The conditions noted are these: COS7 cell lysate, fluorescence, higher = more signal.
Assay [6] can be described thus: compound binding in COS7 lysate, probe aLAP1, primary screen, cell lysate, small-molecule microarray (AID 1124).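 Also: lysate comes from COS7 cells expressing LAP1 and is applied at 0.3 µg/mL; score merges spot fluorescence near 667 nm with signal-to-noise over triplicate slides.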 Conditions: probe aLAP1, fluorescence, higher = more signal.
For a further assay, the system named is Sam68 (KHDRBS1). The experiment in a line: Sam68 small-molecule binders, primary screen, biochemical, small-molecule microarray, 635 nm fluorescence (AID 1125).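 Also: score merges 667 nm channel intensity with signal to noise over triplicate slides.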 Conditions: small-molecule microarray binding, higher = more signal.
In assay [7] the test system is Chordin-like protein 2 (CHRDL2). Briefly: CHRDL2 small-molecule binders, primary screen, biochemical, small-molecule microarray, 635 nm fluorescence (AID 1126).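 Also: printed compound slides probed with Chrdl2 protein at 4 µg/mL for 1 h at 4 C; score merges 667 nm emission intensity with signal to noise over three replicate slides.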 The conditions noted are these: small-molecule microarray binding, fluorescence 635 nm; higher = more signal.
Assay [8] has as its target Concanavalin-A (Canavalia ensiformis) (UniProt P02866). The experiment in a line: ConA small-molecule binders, primary screen, artefact control for SMM control protein annotation, biochemical, small-molecule microarray, Alexa647 label, 635 nm (AID 1127).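 Also: z combines 667 nm emission intensity with signal-to-noise across three replicate slides.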 Conditions: ConA-A647 binding fluorescence, higher = more signal.
Assay [9] in a line: anti-His antibody binders, primary screen, artefact control for SMM control protein annotation, biochemical, small-molecule microarray, 635 nm fluorescence (AID 1128).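 Also: score merges feature fluorescence with signal-to-noise for each printed compound spot.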 The conditions noted are these: anti-His Alexa647 antibody binding, higher = more signal.
Assay [10] has as its system Human papillomavirus type 1a E7 protein (residues 1-88). Briefly: HPV1a E7 small-molecule binders, primary screen, biochemical, small-molecule microarray, residues 1-88, 635 nm (AID 1129). The conditions noted are these: small-molecule microarray binding, fluorescence 635 nm; higher = more signal.
Assay [11] has as its target Focal adhesion kinase 1 (Homo sapiens) (UniProt Q05397). The experiment in a line: small-molecule microarray binders of FAK, primary screen, biochemical, 635/667 nm fluorescence, BSA, DTT (AID 1130).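 Also: composite of spot emission at 667 nm and signal to noise over triplicate slides.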 Conditions: PTK2 binding, 635 nm fluorescence, higher = more signal.
Assay [12] has as its system Fibrinogen (Alexa647-labelled). The experiment in a line: fibrinogen binders on compound microarrays, profiling panel, artefact control for SMM control-protein annotation, biochemical, small-molecule microarray, 635/667 nm fluorescence (AID 1131).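 Also: z-score merges 667 nm fluorescence with per-spot signal-to-noise over triplicate slides.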 Conditions: fibrinogen-A647 binding fluorescence, higher = more signal.
Assay [13] deals with Follistatin (Homo sapiens) (UniProt P19883). Briefly: follistatin binders on small-molecule microarrays, primary screen, biochemical, small-molecule microarray, 635/667 nm fluorescence (AID 1132). Conditions: FST binding, 635 nm fluorescence, higher = more signal.
Sequence of Follistatin (Homo sapiens) (P19883 whole entry, looked up): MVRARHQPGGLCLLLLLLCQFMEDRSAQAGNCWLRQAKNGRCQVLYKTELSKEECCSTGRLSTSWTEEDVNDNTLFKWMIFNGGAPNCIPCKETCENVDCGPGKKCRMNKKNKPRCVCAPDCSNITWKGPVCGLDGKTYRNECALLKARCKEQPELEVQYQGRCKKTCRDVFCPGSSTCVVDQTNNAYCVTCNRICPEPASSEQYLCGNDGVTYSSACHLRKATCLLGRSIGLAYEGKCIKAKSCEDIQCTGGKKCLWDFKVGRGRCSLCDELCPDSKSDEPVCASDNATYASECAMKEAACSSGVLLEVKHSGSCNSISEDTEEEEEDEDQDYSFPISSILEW
Assay [14] addresses Fibroblast growth factor 2 (Homo sapiens) (UniProt P09038). The experiment in a line: FGF2 binders on small-molecule microarrays, primary screen, biochemical, small-molecule microarray, 635/667 nm fluorescence (AID 1133). Conditions: small-molecule microarray binding, FGF2, fluorescence 635/667; higher = more signal.
Assay [15] is described as follows: mitochondrial membrane potential change in A549 cells, profiling panel, cell-based, JC-1 fluorescence, basal, 24 h, 100 nL (AID 1138).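 Also: A549 lung adenocarcinoma cells under basal conditions with no added stimulus; test concentration not given here.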 Conditions: higher = more signal.
A further assay concerns Lefty1. Briefly: Lefty1 binders on small-molecule microarrays, primary screen, biochemical, small-molecule microarray, 635/667 nm fluorescence (AID 1139). The conditions noted are these: small-molecule microarray binding, fluorescence 635/667; higher = more signal.
The subject of assay [16] is wheat germ agglutinin (Triticum aestivum), Alexa647-labelled. The experiment in a line: wheat germ agglutinin binders on compound microarrays, profiling panel, artefact control for SMM control-protein annotation, biochemical, small-molecule microarray, 635/667 nm fluorescence (AID 1140).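 Also: score merges 667 nm feature emission with signal to noise over triplicate slides.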 Conditions: WGA-A647 binding, 635 nm fluorescence, higher = more signal.
Assay [17] deals with Luciferin 4-monooxygenase (Photinus pyralis) (UniProt P08659). Briefly: firefly luciferase enzyme inhibitors, primary screen, biochemical, luminescence, purified enzyme, 2006 set (AID 1141).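 Also: cell-free assay with purified firefly luciferase at 100 ng per well in PBS; test concentration not given here.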 Conditions: SteadyGlo luminescence, 30 min, higher = more signal, called active from +8 up or from −8 down.
Sequence of Luciferin 4-monooxygenase (Photinus pyralis) (P08659 whole entry, looked up): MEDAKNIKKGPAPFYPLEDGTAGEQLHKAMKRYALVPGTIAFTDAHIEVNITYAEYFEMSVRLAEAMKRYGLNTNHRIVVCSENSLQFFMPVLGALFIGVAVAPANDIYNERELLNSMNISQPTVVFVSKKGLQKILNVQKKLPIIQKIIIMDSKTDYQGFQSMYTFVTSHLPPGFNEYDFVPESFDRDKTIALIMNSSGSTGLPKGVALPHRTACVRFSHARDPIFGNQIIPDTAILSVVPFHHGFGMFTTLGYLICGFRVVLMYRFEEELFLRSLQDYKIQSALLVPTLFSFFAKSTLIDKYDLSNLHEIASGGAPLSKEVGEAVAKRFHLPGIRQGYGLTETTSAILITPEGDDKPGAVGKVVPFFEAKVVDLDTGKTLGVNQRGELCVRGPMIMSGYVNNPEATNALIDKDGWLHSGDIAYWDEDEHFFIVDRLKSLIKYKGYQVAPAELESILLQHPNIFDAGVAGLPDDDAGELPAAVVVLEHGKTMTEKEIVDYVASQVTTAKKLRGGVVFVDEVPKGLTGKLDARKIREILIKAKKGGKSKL

Sequence of Albumin (Bos taurus) (P02769 whole entry, looked up): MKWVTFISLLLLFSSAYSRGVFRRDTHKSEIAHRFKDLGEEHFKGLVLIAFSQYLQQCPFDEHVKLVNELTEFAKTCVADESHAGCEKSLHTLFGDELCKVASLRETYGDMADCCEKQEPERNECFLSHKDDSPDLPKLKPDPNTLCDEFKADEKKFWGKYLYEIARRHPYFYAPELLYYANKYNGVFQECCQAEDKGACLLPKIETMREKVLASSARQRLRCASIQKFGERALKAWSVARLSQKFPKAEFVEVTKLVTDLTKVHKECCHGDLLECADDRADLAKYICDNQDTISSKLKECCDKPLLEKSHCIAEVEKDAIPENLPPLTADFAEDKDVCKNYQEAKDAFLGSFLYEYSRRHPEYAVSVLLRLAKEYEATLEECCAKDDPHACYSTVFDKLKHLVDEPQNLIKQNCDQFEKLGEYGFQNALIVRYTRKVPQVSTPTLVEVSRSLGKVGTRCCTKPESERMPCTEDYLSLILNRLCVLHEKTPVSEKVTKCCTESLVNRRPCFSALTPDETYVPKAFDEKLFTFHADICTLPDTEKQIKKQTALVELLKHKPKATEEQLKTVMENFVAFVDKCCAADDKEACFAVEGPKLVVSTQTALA
Sequence of Fibroblast growth factor 2 (Homo sapiens) (P09038 whole entry, looked up): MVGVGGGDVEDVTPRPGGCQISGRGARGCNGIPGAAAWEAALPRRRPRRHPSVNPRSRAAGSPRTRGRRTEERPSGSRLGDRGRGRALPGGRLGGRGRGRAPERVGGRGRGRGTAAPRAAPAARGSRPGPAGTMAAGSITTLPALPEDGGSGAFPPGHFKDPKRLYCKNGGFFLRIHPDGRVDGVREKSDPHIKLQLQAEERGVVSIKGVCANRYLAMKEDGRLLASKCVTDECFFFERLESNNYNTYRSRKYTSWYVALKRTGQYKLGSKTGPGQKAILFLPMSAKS
Sequence of Focal adhesion kinase 1 (Homo sapiens) (Q05397 whole entry, looked up): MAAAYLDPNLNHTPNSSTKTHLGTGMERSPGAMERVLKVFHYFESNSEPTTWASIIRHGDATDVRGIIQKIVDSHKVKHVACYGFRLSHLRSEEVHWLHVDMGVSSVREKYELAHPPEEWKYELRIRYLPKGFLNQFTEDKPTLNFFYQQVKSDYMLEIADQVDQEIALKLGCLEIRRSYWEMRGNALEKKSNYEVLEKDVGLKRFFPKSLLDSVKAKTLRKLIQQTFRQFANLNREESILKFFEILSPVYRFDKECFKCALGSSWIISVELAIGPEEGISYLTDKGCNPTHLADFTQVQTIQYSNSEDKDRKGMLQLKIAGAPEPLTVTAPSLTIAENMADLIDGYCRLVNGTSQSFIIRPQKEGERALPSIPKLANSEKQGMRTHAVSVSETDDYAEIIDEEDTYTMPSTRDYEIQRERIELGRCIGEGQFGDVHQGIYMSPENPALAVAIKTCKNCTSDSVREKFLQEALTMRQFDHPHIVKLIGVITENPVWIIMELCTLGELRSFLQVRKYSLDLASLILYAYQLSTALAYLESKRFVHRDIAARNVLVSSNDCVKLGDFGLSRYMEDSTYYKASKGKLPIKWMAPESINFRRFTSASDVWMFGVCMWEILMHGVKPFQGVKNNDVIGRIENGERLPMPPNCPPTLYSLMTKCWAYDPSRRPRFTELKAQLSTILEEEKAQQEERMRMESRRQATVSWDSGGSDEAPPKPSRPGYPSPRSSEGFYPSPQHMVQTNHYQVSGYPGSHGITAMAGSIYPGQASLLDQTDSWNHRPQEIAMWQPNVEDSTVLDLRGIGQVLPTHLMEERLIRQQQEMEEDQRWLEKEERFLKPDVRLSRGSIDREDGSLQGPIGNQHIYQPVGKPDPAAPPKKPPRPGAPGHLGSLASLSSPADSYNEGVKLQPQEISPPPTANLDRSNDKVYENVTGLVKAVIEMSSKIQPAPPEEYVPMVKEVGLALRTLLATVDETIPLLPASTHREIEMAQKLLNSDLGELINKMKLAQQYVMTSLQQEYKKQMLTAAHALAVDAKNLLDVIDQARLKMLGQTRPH
Sequence of Concanavalin-A (Canavalia ensiformis) (P02866 whole entry, looked up): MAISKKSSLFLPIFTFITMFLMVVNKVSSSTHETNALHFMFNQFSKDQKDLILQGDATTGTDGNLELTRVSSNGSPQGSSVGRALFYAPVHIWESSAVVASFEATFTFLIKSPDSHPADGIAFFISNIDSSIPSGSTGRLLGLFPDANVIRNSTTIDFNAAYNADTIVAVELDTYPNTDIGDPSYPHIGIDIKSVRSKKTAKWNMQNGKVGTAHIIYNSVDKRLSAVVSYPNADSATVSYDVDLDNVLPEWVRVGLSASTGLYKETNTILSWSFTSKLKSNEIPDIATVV

For the compound `CC(=O)OC[C@H]1O[C@H](CCON=C(C)CCC(=O)OC[C@H]2O[C@H](C#Cc3ccccc3)C=C[C@@H]2Oc2ccc(C)cc2)C=C[C@@H]1OC(C)=O`, the composite z-score is 0.208 in the assay with Albumin (Bos taurus); 0.0322 in assay [2]; -0.204 in assay [3]; -0.085 in assay [4]; 0.1 in [5]; 0.448 in [6]. In addition, the composite z-score with Sam68 (KHDRBS1) was 0.287; in assay [7], 0.401; in assay [8], 0.194; in [9], 0.0004; in assay [10], 0.125; in assay [11], 0.369. Moreover, the composite z-score turned out to be 0.185 in [12]; 0.496 in assay [13]; 0.592 in assay [14]; 0.802 in the assay on Lefty1; 0.0698 in assay [16]. Further, the composite Z-score in assay [1] was 0.131 (inactive). Further, the figures for the z-score in assay [15] and in assay [17] were -0.518 and 0.54 (inactive), respectively.
As to `CN1C(=O)[C@@]2(CCC(=O)OC(C)(C)C)N=C(c3ccc(OCCCO)cc3)O[C@H]2c2ccccc21`, the composite z-score in the assay with Albumin (Bos taurus) was 0.498; in assay [2], -0.0694; in assay [3], -0.165; in [4], 0.337; in [5], 2.38; in [6], 0.176. Moreover, the composite z-score with Sam68 (KHDRBS1) was determined as 1.27; in assay [7], 0.0811; in [8], 1.09; in assay [9], 1.87; in assay [10], 1.17; in [11], 0.102. For the same compound, the composite z-score came out at 0.411 in assay [12]; 1.36 in assay [13]; 0.611 in [14]; 0.369 in the assay with Lefty1; 0.761 in [16]. Besides, in [1], the composite Z-score is -0.428 (inactive). Also, the z-score in assay [15] is 1.33; in assay [17] it was -2.62 (inactive).
`COC(=O)[C@@]1(Cc2ccc(F)cc2)[C@@H]2C(=CC(=O)[C@H]2CC(=O)C(=O)N(C)C)CN1C(=O)c1ccccc1`: the composite z-score turned out to be 0.979 with Albumin (Bos taurus); 0.476 in [2]; 0.308 in assay [3]; 0.785 in assay [4]; 3.01 in [5]; 0.663 in assay [6]. In addition, the composite z-score with Sam68 (KHDRBS1) is 1.21; in assay [7], 0.13; in assay [8], 1.16; in [9] it was 2.36; in assay [10], 1.26; in [11], 1.09. Also, the composite z-score in assay [12] is 0.981; in [13] it was 0.635; in assay [14], -0.54; in the assay on Lefty1 it was -0.421; in assay [16], 0.847. The composite Z-score in [1] was -1.12 (inactive). Moreover, the z-score is 0.589 in assay [15] and 1.24 (inactive) in assay [17].
With `COc1ccc([Si](C)(C)[C@@H]2[C@@H](CCO)O[C@]3(C(=O)N(Cc4ccc(NC(C)=O)cc4)c4ccccc43)[C@H]2C)cc1`, the composite z-score with Albumin (Bos taurus) was 0.78; in assay [2] it was 0.217; in assay [3], 0.0884; in assay [4] it was 0.574; in [5], 1.08; in assay [6] it was 0.222. Besides, the composite z-score in the assay on Sam68 (KHDRBS1) was 1.15; in assay [7] it was 0.465; in assay [8], 1.1; in assay [9] it was 1.92; in assay [10], 1.22; in [11], 0.11. Further, the composite z-score in [12] was found to be 0.963; in assay [13], 1.07; in assay [14], 0.228; with Lefty1 it was 0.727; in assay [16] it was 0.771. In addition, the composite Z-score in [1] is 0.19 (inactive). For the same compound, the z-score in assay [15] is -0.898; in assay [17] it was 0.377 (inactive).
Take `CN(C)c1ccc(C(O)C2C=CC3C(=O)N(c4ccccc4)C(=O)C3N2Nc2ccccc2F)cc1` (stereo not given): the composite z-score with Albumin (Bos taurus) is 0.62; in [2] it was 0.134; in assay [3] it was 0.0605; in assay [4] it was 0.522; in assay [5], 1.11; in assay [6] it was -0.301. Further, the composite z-score is 0.87 in the assay on Sam68 (KHDRBS1); -0.371 in assay [7]; 0.676 in assay [8]; 1.68 in assay [9]; 1.24 in [10]; 0.0651 in assay [11]. In addition, the composite z-score in assay [12] is 0.793; in [13] it was 0.404; in assay [14], -0.872; with Lefty1 it was 0.0136; in assay [16], 0.792. In addition, the composite Z-score in assay [1] is -0.122 (inactive). Also, the z-score in assay [15] was -1.06; in [17] it was -0.484 (inactive).
Consider `COc1ccc(O[C@H]2C=C[C@@H](c3ccccc3)O[C@@H]2COC(=O)CCC(C)=NO[C@@H](C)c2cc(-c3c(C)cc(C)cc3C)no2)cc1`, for which the composite z-score was -0.0567 in the assay with Albumin (Bos taurus); -0.187 in assay [2]; -0.153 in assay [3]; -0.505 in assay [4]; -0.451 in assay [5]; -0.522 in assay [6]. Besides, the composite z-score was -0.822 in the assay on Sam68 (KHDRBS1); -0.654 in [7]; -1.63 in assay [8]; -0.566 in assay [9]; -0.23 in assay [10]; -0.174 in assay [11]. The composite z-score is -0.223 in assay [12]; -1.32 in [13]; -0.848 in assay [14]; -0.773 in the assay with Lefty1; -0.204 in assay [16]. Further, in [1], the composite Z-score is -0.314 (inactive). Besides, the z-score is 0.67 in [15] and 1.21 (inactive) in assay [17].
